DUX4 inh: blocks DUX4-driven transcriptional activation; AID 1224904; 293T-iDUX4 ZSCAN4-Gaussia luciferase reporter, 24 h; stronger effect = lower value; activity change, negative = inhibition, % (concentration not given with the values); 37,000 compounds, 0.8% hits;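 active = mean inhibition of at least 10% in the main channel, exceeding the control channel by a set limit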
A number is an active result; . = inactive; ! = a repeat was not active. This excerpt belongs to a sample that is enriched for hits.

SMILES	DUX4 inh
O=C(c1cccnc1)N1CC[C@@H]2[C@H]1c1cc(C#Cc3cccnc3)ccc1N[C@@H]2CO	-18.4
COc1cccc(NC(=O)N2CC(=O)N3[C@H](CO)[C@@H](c4ccc(C#CC5CCCCC5)cc4)[C@H]3C2)c1	.
C/C=C/c1ccc(C2[C@H]3CNC[C@@H]2N3S(=O)(=O)c2ccccc2C)cc1 (stereo not given in full)	.
CCC(=O)NC[C@H]1[C@H](c2ccc(-c3cccc(F)c3)cc2)[C@@H](CO)N1C(=O)CC	.
CO[C@H]1CN(C)C(=O)c2cc(NS(C)(=O)=O)ccc2OC[C@@H](C)N(Cc2nccs2)C[C@@H]1C	.
O=C(c1ccccc1)N1CC[C@@H]2[C@@H](CO)Nc3ccc(C#Cc4cccc(F)c4)cc3[C@@H]21	-43.4
CN1c2ccc(-c3cccc(F)c3)cc2[C@H]2[C@H](CCN2C(=O)c2ccccc2F)[C@H]1CO	-45.1
CN(C[C@@H]1[C@H](c2ccccc2)[C@H](CO)N1Cc1ccccn1)S(C)(=O)=O	.
COc1cccc(NC(=O)N2CC(=O)N3[C@@H](CO)[C@H](c4ccc(C#CC5CCCCC5)cc4)[C@@H]3C2)c1	-47
CC=Cc1ccc2n(c1=O)C[C@H]1[C@H](CO)[C@@H](C(=O)NC3CCCC3)N(C(=O)C3CC3)[C@@H]21 (mixture of isomers)	.
CCCNC(=O)N1C[C@@H](O)COC[C@@H]2O[C@@H](CC(=O)N[C@H]3CCN(Cc4ccccc4)C3)CC[C@H]21	.
O=C(C[C@H]1CC[C@@H]2NC[C@@H](O)COC[C@H]2O1)NCc1ccc(Oc2ccccc2)cc1	.
O=C1NCCOCc2cn(nn2)CC[C@H]1Cc1ccccc1	.
CCC(=O)N1CC2(C1)[C@H](c1ccccc1)[C@H](CO)N2Cc1ccccc1F	.
O=C(c1cccnc1)N1CC(=O)N2[C@H](CO)[C@H](c3ccc(/C=C/c4ccccc4)cc3)[C@@H]2C1	.
CN(C)C(=O)c1ccc(-c2ccc(C3[C@@H]4CN(Cc5ccc6c(c5)OCO6)C[C@H]3N4)cc2)cc1 (stereo not given in full)	-29.7!
CC=Cc1ccc2n(c1=O)C[C@H]1[C@H](CO)[C@@H](C(=O)NCCc3ccncc3)[C@@H]2N1CCC(F)(F)F (mixture of isomers)	.
CC(C)CC#Cc1ccc([C@H]2[C@@H](CO)N3C(=O)CN(C(=O)Cc4ccccc4)C[C@H]23)cc1	.
CN(C)C(=O)c1ccc(-c2ccc(C3[C@@H]4CN(S(=O)(=O)Cc5ccccc5)C[C@H]3N4)cc2)cc1 (stereo not given in full)	.
CCCC#Cc1ccc([C@H]2[C@H]3CN(Cc4ccncc4)CCCCN3[C@H]2CO)cc1	.
C[C@@H]1CN([C@H](C)CO)C(=O)c2c(c3ccccc3n2C)-c2ccccc2CO[C@@H]1CN(C)C(=O)Nc1ccccc1C(F)(F)F	.
O=C1CNC[C@H]2[C@@H](c3ccc(C#CC4CCCCC4)cc3)[C@H](CO)N12	.
CN1c2ccc(-c3cccc(F)c3)cc2[C@H]2[C@H](CCN2C(=O)C2CCC2)[C@H]1CO	.
C[C@@H]1CN([C@@H](C)CO)C(=O)c2ccccc2-c2ccccc2CO[C@H]1CN(C)Cc1ccccc1C(F)(F)F	.
Cc1ccccc1-c1ccc([C@H]2[C@H]3CN(S(C)(=O)=O)CCCCN3[C@H]2CO)cc1	.
SMILES	DUX4 inh
CN1[C@@H]2c3cccc(=O)n3C[C@@H]2[C@@H](CO)[C@@H]1C(=O)NCC1CCCCC1	.
Cc1ccccc1S(=O)(=O)N1C[C@@H]2N[C@H](C1)C2c1ccc(/C=C/c2ccccc2)cc1 (stereo not given in full)	-37.2
CN(C)C(=O)c1ccc(-c2ccc(C3[C@@H]4CN(Cc5cccnc5)C[C@H]3N4)cc2)cc1 (stereo not given in full)	.
CCC(=O)N1[C@H](CO)[C@H](c2ccccc2)C12CN(Cc1nccs1)C2	.
CN1c2ccc(-c3ccccc3)cc2[C@H]2[C@H](CCN2C(=O)Nc2ccccc2F)[C@H]1CO	.
C[C@H]1CCCCO[C@H](CN(C)S(=O)(=O)c2cccs2)[C@@H](C)CN([C@@H](C)CO)C(=O)c2cc(NC(=O)c3ccccc3)ccc2O1	.
C[C@H]1CN([C@@H](C)CO)C(=O)CCCn2cc(nn2)CO[C@H]1CN(C)C(=O)Nc1ccc2c(c1)OCO2	.
CN1[C@@H]2c3ccc(-c4cccc(F)c4)c(=O)n3C[C@H]1[C@H](CO)[C@H]2C(=O)NCc1ccccc1	.
C[C@@H]1CN([C@@H](C)CO)C(=O)c2ccccc2-c2ccccc2CO[C@@H]1CN(C)Cc1cccc(F)c1	.
CC=Cc1ccc2n(c1=O)C[C@@H]1[C@@H](CO)[C@H](C(=O)NCc3ccccc3)N(CC)[C@H]21 (mixture of isomers)	.
O=C(Cc1ccccc1)N1CC[C@H]2[C@H](CO)Nc3ccc(C#Cc4ccccc4)cc3[C@H]21	.
CC(=O)N1CC2(C1)[C@H](c1ccc(-c3ccc(C#N)cc3)cc1)[C@H](CO)N2C(=O)C1CC1	.
C[C@H](CO)N1C[C@H](C)[C@@H](CN(C)Cc2ccc(C(=O)Nc3ccccc3N)cc2)OCCCC[C@H](C)Oc2ccc(N(C)C)cc2C1=O	.
O=C(Cc1ccccc1)N1CC[C@@H]2[C@@H](CO)Nc3ccc(-c4ccccc4F)cc3[C@@H]21	.
Cc1ccccc1-c1ccc([C@@H]2[C@@H](CO)N3C(=O)CN(S(C)(=O)=O)C[C@@H]23)cc1	.
Cc1ccccc1S(=O)(=O)N1C[C@@H]2N[C@H](C1)C2c1ccc(-c2ccc(C#N)cc2)cc1 (stereo not given in full)	-68.8!
O=S(=O)(c1ccc(F)cc1)N1CCCCN2[C@H](CO)[C@@H](c3ccc(C#CC4CC4)cc3)[C@@H]2C1	.
OC[C@@H]1Nc2ccc(C#Cc3cccc(F)c3)cc2[C@H]2NCC[C@@H]12	.
COc1ccc(-c2ccc(C3[C@@H]4CN(S(=O)(=O)c5ccccc5C)C[C@H]3N4)cc2)cc1 (stereo not given in full)	-42!
C[C@@H]1CN([C@H](C)CO)C(=O)c2c(c3ccccc3n2C)-c2ccccc2CO[C@H]1CN(C)C(=O)Nc1ccccc1C(F)(F)F	.
C[C@@H]1CN([C@@H](C)CO)C(=O)c2c(c3ccccc3n2C)-c2ccccc2CO[C@@H]1CN(C)C(=O)Nc1cccc(Cl)c1Cl	-34.5
COc1ccc(C#Cc2ccc([C@H]3[C@H]4CN(Cc5ccncc5)CCCCN4[C@H]3CO)cc2)cc1	-55.4
O=S(=O)(c1ccc(-c2ccccc2)cc1)N1[C@@H]2CNC[C@H]1C2c1ccc(-c2ccccc2)cc1 (stereo not given in full)	.
C[C@H](CO)N1C[C@H](C)[C@H](CN(C)Cc2ccc(O)cc2)OCc2ccccc2-c2ccccc2C1=O	.
C[C@@H]1CN([C@H](C)CO)C(=O)c2ccccc2-c2ccccc2CO[C@@H]1CN(C)Cc1ccc(Cl)c(Cl)c1	-52
CC(=O)N1[C@@H]2c3ccc(-c4cccnc4)c(=O)n3C[C@@H]2[C@@H](CO)[C@@H]1C(=O)N1CCc2ccccc2C1	.
CN1C(=O)c2cc(NS(=O)(=O)c3ccc(Cl)cc3)ccc2OC[C@@H]2O[C@H](CC(=O)N3CCc4ccccc4C3)CC[C@H]21	.
CC(C)CC#Cc1ccc([C@H]2[C@@H](CO)N3CCCCN(S(=O)(=O)Cc4ccccc4)C[C@H]23)cc1	-14.2
CC(=O)N1[C@@H](CO)[C@H](c2ccccc2)[C@@H]1CN(CC(C)C)C(=O)c1ccccn1	.
C[C@@H]1CCCCO[C@@H](CN(C)C(=O)Nc2ccc(F)cc2)[C@@H](C)CN([C@@H](C)CO)C(=O)c2cc(NC(=O)NC3CCCCC3)ccc2O1	.
